# From PubChem
# N370S GC mod – qHTS Assay for Inhibitors and Activators of N370S glucocerebrosidase as a Potential Chaperone Treatment of Gaucher Disease; 330,000 compounds, 0.092% hits; AID 2101, 2009; Lysosomal acid glucosylceramidase (Homo sapiens), P04062; N370S GC spleen homogenate, 4MU-glucoside fluorescence; Potency, µM (series often up to 59.4 µM), without a hit: at the highest dose activity change, negative = inhibition, most hits filed as inhibitors;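 note: potency is the fitted concentration of half-maximal effect; 0% = full enzyme activity and -100% = no enzyme basal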
# GRP78 ERSR act – qHTS for Inducers of the Endoplasmic Reticulum Stress Response (ERSR) in Human Glioma: qHTS; AID 602332, 2012; 420,000 compounds, 0.02% hits; U87-MG GRP78 promoter luciferase reporter, 16 h; Potency, µM, for inactives: top-dose activation, actives largely listed as activators; note: potency is the fitted concentration of half-maximal effect; series mostly up to about 76 µM; % of control where 0% means no effect; nearly all actives have a fitted effect of over 35% in size
#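 ERSR induction read as luciferase luminescence (Bright-Glo, 10 min at room temperature) in stably transfected human U87-MG glioma cells exposed to compounds for 16 h, using GRP78 as sensor.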
# a7 integrin act – qHTS for Activators of Integrin-Mediated Alleviation for Muscular Dystrophy. 350,000 compounds, 0.064% hits. alpha7betagal myoblasts, beta-gal FDG fluorescence, 48 h. Potency, µM (doses to about 38.3 µM), for the others: at the top dose activation, usual class: activators. AID 624291, 2012;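 note: potency is the fitted concentration of half-maximal effect; 100% = response of the positive control SU9516; nearly all actives have a fitted effect of over 60% in size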
#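 Alpha7betagal+/- myoblasts (passage 13) were plated 16-24 hr, then exposed to compounds (1:260 dilution of DMSO stock) for 48 hours at 37C. After MPER lysis, β-galactosidase reporter activity was read as FDG fluorescence (ex 480/em 540) after 30 minutes.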
# ClpP mod – qHTS Assay for Activators of ClpP; ATP-dependent Clp protease proteolytic subunit (Bacillus subtilis (strain 168)), P80244; purified B. subtilis ClpP, FRET peptide cleavage, 20 min; Potency, µM (series often up to 57.5 µM), without a hit: at the highest dose activity change, negative = active; 340,000 compounds, 1.9% hits; active = well fitted falling curve with a large enough effect; inconclusive = small, poorly fitted or top-dose-only effect; inactive = no such curve, though single readings can be large or run the other way; note: potency is the fitted concentration of half-maximal effect; the source files actives as falling curves though it sought activators and does not explain the sign; nearly all actives have a fitted effect of over 65% in size
# Target sequence (P80244 whole entry, looked up): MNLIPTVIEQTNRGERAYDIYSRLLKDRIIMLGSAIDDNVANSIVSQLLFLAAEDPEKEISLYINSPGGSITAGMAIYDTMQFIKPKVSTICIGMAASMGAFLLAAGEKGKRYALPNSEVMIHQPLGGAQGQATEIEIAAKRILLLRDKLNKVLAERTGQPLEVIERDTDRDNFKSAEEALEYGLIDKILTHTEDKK
#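 Purified B. subtilis ClpP, 10 microg/mL final in Tris/HCl pH8 with KCl, BSA, glycerol and Tween-20, cleaved an Abz/nitrotyrosine-quenched decapeptide. Fluorescence (ex 320, em 430) was read at 0 and 20 min at room temperature. Delta was normalized to 5.8 microM ADEP and DMSO/no-enzyme controls.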
# Apoferritin bind – qHTS Assay for Identification of Novel General Anesthetics; Ferritin light chain (Equus caballus), P02791; apoferritin/1-aminoanthracene competitive binding, fluorescence; Potency, µM (titrated, usually from 77.5 µM), for inactives: at the highest dose activity change, negative = displacement, hits mostly inhibitors; 350,000 compounds, 0.074% hits; AID 485281, 2010; note: potency is the fitted concentration of half-maximal effect; % is set by controls: 0 for no effect and ±100 for the full control effect; nearly all actives have a fitted effect of over 20% in size
# Target sequence (P02791 2-175 limits assumed): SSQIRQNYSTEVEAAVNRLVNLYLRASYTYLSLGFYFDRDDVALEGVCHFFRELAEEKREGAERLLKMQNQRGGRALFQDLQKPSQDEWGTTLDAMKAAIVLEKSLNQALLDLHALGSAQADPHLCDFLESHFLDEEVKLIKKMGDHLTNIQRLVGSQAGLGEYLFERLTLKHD
#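 Read-out: endpoint 1-AMA fluorescence, excitation 380 nm and emission 535 nm, after compounds sit 10 min at room temperature with 10 uM horse-spleen apoferritin in 50% saturated 1-AMA/PBS. Values come from four-parameter Hill fits.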
# CBFb RUNX1 block – qHTS Assay for Compounds Blocking the Interaction Between CBF-beta and RUNX1 for the Treatment of Acute Myeloid Leukemia; AlphaScreen CBFb-His/RUNX1-biotin binding, biochemical; 230,000 tested, under 10 active; Potency, µM (doses to about 59.8 µM), without a hit: at the top dose activity, negative = inhibition, actives largely listed as inhibitors; Runt-related transcription factor 1 (Homo sapiens) + Core-binding factor subunit beta …; note: % of control where 0% means no effect
#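 Room-temperature protein-protein interaction test with 30 nM each of His-tagged CBF-beta and biotinylated RUNX1, 15 min with compound, then 90 min with nickel plus streptavidin beads. Signal read in AlphaScreen mode.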
# Active calls of the source: *; i = inactive; ? = inconclusive; · = no result given; ! = not confirmed by another sample; [ ] = dose if it differs, or a comment. Only a selection was taken, and hits are over-represented in it overall. Unless noted, calls come from the whole dose curve; as a rule, active = well fitted curve in the direction sought with a large enough effect; inconclusive = small, poorly fitted or top-dose-only effect, or another doubt; inactive = no such curve, though single readings can be large; an effect the other way counts as inactive or inconclusive.
SMILES,N370S GC mod,GRP78 ERSR act,a7 integrin act,ClpP mod,Apoferritin bind,CBFb RUNX1 block
C1=Cc2ccccc2/C1=C\c1cc[cH-]c1.[Fe+2].c1cc[cH-]c1,·,-4%,·,-3%,·,·
O=C1CC(O)(C(F)(F)F)Oc2c1ccc1ccccc21 (stereo not drawn),1%,5%,-10%,-29%,37%,0%
Cc1cnccc1/C=C/c1ccc(N)cc1,·,-3%,·,-7%,·,·
COc1cc2ncnc(Nc3cccc(Br)c3)c2cc1OC,-13%,-5%,·,·,·,7%[21.7 µM]
CC(=O)N1CCN(c2ccc(NC(=O)C(c3ccccc3)c3ccccc3)cc2)CC1,13µM*,-4%,16%,·,-5%,·
COc1ccc2oc(C(=O)OCC(=O)Nc3cc(S(=O)(=O)N4CCOCC4)ccc3OC)c(C)c2c1,-22%,-2%,-5%,10µM*,·,·
COc1ccc(O)c(CN2CCC3(CCC(CNC(=O)c4ccco4)O3)CC2)c1 (stereo not drawn),·,1%,·,·,·,·
O=C(CSc1nc(-c2ccccc2)c(-c2ccccc2)o1)N1CCOCC1,-6%,-2%,-22%,32µM*,-5%,-7%
CCOC(=O)c1ccc(NC(=O)C(=O)NCC2CCCO2)cc1 (stereo not drawn),6%,1%,-13%,32µM*,-8%,4%
COc1ccccc1C(=O)Nc1ccc(Oc2ncnc3sc(-c4ccccc4)cc23)cc1,-6%,-4%,9%,10µM*,-12%,2%
COc1ccc(CCNC(=O)c2cnc3sc(N4CCCC4)nn3c2=O)cc1OC,·,-3%,·,11µM*,-11%,·
N#Cc1ccc2ccn(CC(=O)NC3CCCCCC3)c2c1,1%,-3%,15%,?,-11%,4%
CC(Nc1nc(-c2ccccc2O)nc2ccccc12)c1ccccc1 (stereo not drawn),14%,-10%,-35%,·,6%,?
CC1CCC/C(=C\Nc2ccccc2C(=O)O)C1=O (stereo not drawn),-13%,-1%,-24%,22µM*,-8%,2%
COc1ccc(OC)c2c1CCC2=O,10%,-5%,10%,32µM*,12%,-8%
CCOc1cc(S(=O)(=O)NCc2ccc(OC)cc2)c(OCC)cc1-n1cnnn1,·,-4%,6%,22µM*,-13%,-5%
CCN(CC)c1ccc(/C=N/NC(=S)NCc2ccccc2)cc1,3%,-4%,-25%,25µM*,i,-13%
COc1cccc(CN2C(=O)NC(C)(C3CCN(Cc4ccc(C)o4)CC3)C2=O)c1OC (stereo not drawn),·,-4%,·,·,·,·
CCOc1ccc(-c2noc(-c3ccncc3)n2)cc1OCC,3%,-1%,-4%,-12%,5%,6%
c1ccc(-c2nc(-c3cccs3)[nH]c2-c2ccccc2)cc1,-5%,-6%,-18%,32µM*,-13%,-6%
CCCn1c(C(=O)OC)cc2c1ccn2-c1ccc(F)cc1,-1%,3%,0%,28µM*,-12%,-7%
COc1ccc(-c2[nH]c(-c3cccc(OC)c3)nc2SCC(=O)NC2CCCC2)cc1,9%,-2%,1%,25µM*!,76%,3%[2.36 µM]
CN(C)c1cc(NC(=O)CNC(C)(C)C)c2ccccc2n1,28%,-5%,0%,4%,-2%,0%
Clc1ccccc1-c1nccc(NCc2ccccc2)n1,3.5µM*,0%,·,·,·,·
COc1ccc(CN(C(=O)c2ccco2)C2CCS(=O)(=O)C2)cc1 (stereo not drawn),0%,-6%,-9%,28µM*,-2%,·
SMILES,N370S GC mod,GRP78 ERSR act,a7 integrin act,ClpP mod,Apoferritin bind,CBFb RUNX1 block
COc1ccccc1CNC(=O)c1ccc(NS(C)(=O)=O)cc1,-1%,0%,4%,-4%,2%,-1%
CC/C(O)=N/S(=O)(=O)c1ccc(-c2c(-c3ccccc3)noc2C)cc1,·,-2%,·,·,·,·
O=C(CN1CCc2ccccc2C1)Nc1ccccc1C(F)(F)F,0%,-4%,-44%,32µM*,?,·
O=c1c2ccccc2nc(-c2ccoc2)n1CCc1ccccc1,13%,2%,20%,25µM*,-1%,3%
Cc1c(CN2CCOc3c(O)cc(-c4nc5ccccc5s4)cc3C2)cnn1C,·,0%,·,·,·,·
CN1C(=O)c2ccc(C(=O)NCc3ccccn3)cc2C1=O,-7%,0%,-6%,-1%,-2%,·
COc1cc(=O)n2c(c1C(=O)NC(C)c1ccco1)CCN(C(=O)c1ccc(F)cc1Cl)CC2 (stereo not drawn),·,-1%,·,·,·,·
O=C(C[N+]1(CC(O)c2ccccc2)CCCCC1)c1ccccc1 (stereo not drawn),·,-3%,·,-2%,·,·
COc1ccc(CNc2ncnc3c2c(-c2ccccc2)cn3-c2cccc(C)c2)cc1,·,-2%,·,-4%,-13%,·
O=C(Nc1ccc(OC(F)F)cc1)c1nc(S(=O)(=O)Cc2ccccc2F)ncc1Cl,·,-11%,·,0%,·,·
COc1ccc2oc(C(=O)OC(C)C(=O)N(C)c3ccccc3)c(C)c2c1 (stereo not drawn),2%,-4%,7%,22µM*,·,·
O=C(CSCc1ccccc1Cl)Nc1c[nH]c(=O)[nH]c1=O,13%,-4%,4%,28µM*,3%,2%
COc1nc(-c2cccs2)cc(-c2ccc(C)cc2)c1C#N,5%,-5%,13%,4µM*,-8%,10%
CCOC(=O)c1cccc(NC(=O)c2sc3nc[nH]c(=O)c3c2C)c1,·,0%,·,-2%,-15%,·
Cc1cc(NC(=O)Nc2ccc(Cl)cc2)no1,?,6%,35%,·,-6%,·
O=C1C=C(NCC2CCCO2)C2(CCCCC2)O1 (stereo not drawn),-1%,-5%,24%,0%,-8%,3%
CCOc1ccc(CCNC(=O)c2cc3cccc4c3n2CCS4)cc1,·,-3%,·,22µM*,62%,·
Cc1cc(C)n(-c2nc(NCC3CCCO3)c3c4c(sc3n2)COC(C)(C)C4)n1 (stereo not drawn),?,2%,19%,64%,-8%,-9%
C=CCc1c(C)nc2c(OC)cccc2c1Cl,1%,13%,0%,-1%,?,5%
CC(=O)Nc1ccc(NC(=O)c2oc3c(c2C)-c2nn(Cc4ccccc4Cl)cc2CC3)cc1,·,7%,·,20µM*,-17%,·
COc1ccc(-c2ccccc2)cc1NCc1ccccc1C,4%,2%,0%,13µM*,-14%,-14%
COc1ccc2c(c1)NC(C)(C)C=C2C,-16%,1%,-18%,·,-18%,-23%
